Results from PubChem BioAssay AID1159580 (chemical genetic matrix, 2015).
“And” between values parts separate entries of the source, which are not always exact repeats. Equal values may be shown once. The whole screen tested about 5,500 compounds, of which about 2,000 (36%) were called active. Another 18% or so got no clear call; they are omitted. Cut-off read from the data, not from the text of the source: active = normalized growth mostly below about 0.91 (no sharp cut-off); inconclusive = no clear call, values can overlap the other calls; inactive = mostly above about 0.92. The list shows a part of the results.

Assay: chemical genetic growth profiling, strain panel (AID 1159580);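 note: tested at 20 µM; growth read once vehicle control cultures reached saturation at 30 °C; 1 = growth at the plate median or of vehicle wells; lower values mean less growth of the strain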
Conditions: S. cerevisiae deletion strains, growth OD

Measured: normalized growth

COc1ccc2c(c1)[C@]13CCCC[C@H]1[C@H](C2)N(C)CC3
inactive: locus YAL021C, strain ccr4, active compounds read low 0.94 | locus YAL026C, strain drs2, active compounds read low 1 | locus YAL030W, strain snc1, active compounds read low 0.971 | locus YBL061C, strain skt5, active compounds read low 0.981 | locus YBR009C, strain hhf1, active compounds read low 0.988 | locus YBR021W, strain FUR4, active compounds read low 1.01 | locus YBR023C, strain chs3, active compounds read low 0.99 | locus YBR171W, strain sec66, active compounds read low 0.933 | locus YBR229C, strain ROT2, active compounds read low 1.01 | locus YBR231C, strain swc5, active compounds read low 0.937 | locus YBR279W, strain paf1, active compounds read low 0.998 | locus YCL011C, strain gbp2, active compounds read low 0.991 | locus YCL016C, strain dcc1, active compounds read low 1.03 | locus YCL029C, strain bik1, active compounds read low 0.988 | locus YCL061C, strain MRC1, active compounds read low 0.968 | locus YCL069W, strain vba3, active compounds read low 0.995 | locus YCR088W, strain abp1, active compounds read low 0.952 | locus YDL005C, strain med2, active compounds read low 0.97 | locus YDL035C, strain GPR1, active compounds read low 1.04 | locus YDL040C, strain nat1, active compounds read low 0.962 | locus YDL074C, strain BRE1, active compounds read low 0.993 | locus YDL101C, strain DUN1, active compounds read low 1 | locus YDL134C, strain PPH21, active compounds read low 1.03 | locus YDL185W, strain tfp1, active compounds read low 0.989 | locus YDL192W, strain arf1, active compounds read low 0.995 | locus YDR001C, strain nth1, active compounds read low 0.951 | locus YDR069C, strain doa4, active compounds read low 0.943 | locus YDR101C, strain arx1, active compounds read low 0.999 | locus YDR137W, strain rgp1, active compounds read low 0.999 | locus YDR150W, strain NUM1, active compounds read low 1.01 | locus YDR159W, strain sac3, active compounds read low 0.955 | locus YDR162C, strain NBP2, active compounds read low 1.01 | locus YDR195W, strain ref2 0.926 | locus YDR297W, strain sur2, active compounds read low 0.98 | locus YDR318W, strain mcm21, active compounds read low 0.988 | locus YDR334W, strain swr1, active compounds read low 0.909 | locus YDR335W, strain msn5, active compounds read low 0.949 | locus YDR388W, active compounds read low 0.993 | locus YDR392W, strain spt3, active compounds read low 1.03 | locus YDR502C, strain sam2, active compounds read low 0.992 | locus YEL003W, strain gim4, active compounds read low 0.966 | locus YEL037C, strain rad23, active compounds read low 0.975 | locus YEL061C, strain CIN8 (second series), active compounds read low 0.96 | locus YEL061C, strain CIN8, active compounds read low 1.01 | locus YER015W, strain faa2, active compounds read low 0.961 | locus YER016W, strain bim1, active compounds read low 1 | locus YER110C, active compounds read low 0.996 | locus YER111C, strain swi4, active compounds read low 0.978 | locus YER155C, strain BEM2 (second series), active compounds read low 0.886 | locus YER155C, strain BEM2, active compounds read low 1 | locus YER167W, strain BCK2, active compounds read low 1.01 | locus YFR010W, strain ubp6, active compounds read low 0.95 | locus YGL078C, strain dbp3, active compounds read low 0.993 | locus YGL086W, strain mad1, active compounds read low 0.993 | locus YGL167C, strain pmr1, active compounds read low 0.946 | locus YGL173C, strain kem1, active compounds read low 1 | locus YGL227W, strain vid30, active compounds read low 0.965 | locus YGL240W, strain doc1, active compounds read low 0.948 | locus YGL248W, strain PDE1, active compounds read low 0.995 | locus YGL253W, strain hxk2, active compounds read low 0.998 | locus YGR078C, strain PAC10, active compounds read low 0.996 | locus YGR135W, strain pre9, active compounds read low 0.964 | locus YGR229C, strain SMI1, active compounds read low 1.02 | locus YGR252W, strain gcn5, active compounds read low 0.973 | locus YHR013C, strain ard1, active compounds read low 0.991 | locus YHR027C, strain rpn1, active compounds read low 0.985 | locus YHR030C, strain SLT2, active compounds read low 1.01 and 1.03 | locus YHR079C, strain IRE1 (second series), active compounds read low 0.984 | locus YHR079C, strain IRE1, active compounds read low 1.03 | locus YHR094C, strain hxt1, active compounds read low 0.987 | locus YHR129C, strain ARP1, active compounds read low 1.01 | locus YHR142W, strain chs7, active compounds read low 0.987 | locus YHR200W, strain rpn10, active compounds read low 0.996 | locus YIL066C, strain RNR3, active compounds read low 1.01 | locus YIL073C, strain SPO22, active compounds read low 0.976 | locus YIL125W, strain kgd1, active compounds read low 0.987 | locus YIR030C, strain dcg1, active compounds read low 0.999 | locus YJL092W, strain hpr5, active compounds read low 0.962 | locus YJL095W, strain BCK1 (second series), active compounds read low 0.978 | locus YJL095W, strain BCK1, active compounds read low 0.966 and 1.04 | locus YJL115W, strain asf1, active compounds read low 0.95 | locus YJL129C, strain trk1, active compounds read low 0.932 | locus YJL134W, strain LCB3, active compounds read low 0.999 | locus YJL154C, strain vps35, active compounds read low 0.954 | locus YJL164C, strain tpk1, active compounds read low 1.02 | locus YJL166W, strain qcr8, active compounds read low 0.929 | locus YJL168C, strain set2, active compounds read low 0.99 | locus YJL187C, strain SWE1 (second series), active compounds read low 0.994 | locus YJR043C, strain POL32, active compounds read low 1.04 | locus YJR066W, strain TOR1, active compounds read low 0.984 | locus YJR075W, strain HOC1, active compounds read low 0.983 | locus YKL009W, strain mrt4, active compounds read low 0.99 | locus YKL068W, active compounds read low 0.993 | locus YKL085W, strain MDH1 (second series), active compounds read low 0.984 | locus YKL085W, strain MDH1, active compounds read low 0.984 | locus YKL160W, strain elf1, active compounds read low 0.97 | locus YKR001C, strain vps1, active compounds read low 0.997 | locus YKR026C, strain gcn3, active compounds read low 0.966 | locus YKR091W, strain srl3, active compounds read low 0.966 | locus YLL001W, strain dnm1, active compounds read low 0.926 | locus YLL026W, active compounds read low 0.986 | locus YLL041C, strain sdh2, active compounds read low 0.97 | locus YLR027C, strain aat2, active compounds read low 0.966 | locus YLR039C, strain RIC1, active compounds read low 1.1 | locus YLR058C, strain SHM2, active compounds read low 0.996 | locus YLR102C, strain apc9, active compounds read low 0.976 | locus YLR113W, strain HOG1, active compounds read low 1.05 | locus YLR221C, strain rsa3, active compounds read low 1.01 | locus YLR258W, strain gsy2, active compounds read low 0.997 | locus YLR262C, strain YPT6 (second series), active compounds read low 0.954 | locus YLR262C, strain YPT6, active compounds read low 1.08 | locus YLR268W, strain sec22, active compounds read low 0.988 | locus YLR320W, strain mms22, active compounds read low 1 | locus YLR330W, strain CHS5, active compounds read low 1.01 | locus YLR342W, strain FKS1 (second series), active compounds read low 0.997 | locus YLR342W, strain FKS1, active compounds read low 0.946 | locus YLR357W, strain rsc2, active compounds read low 0.958 | locus YLR370C, strain arc18, active compounds read low 0.989 | locus YLR371W, strain rom2, active compounds read low 0.993 | locus YLR384C, strain iki3, active compounds read low 0.956 | locus YLR418C, strain cdc73, active compounds read low 0.957 | locus YML016C, strain PPZ1, active compounds read low 1.01 | locus YML032C, strain rad52, active compounds read low 0.997 | locus YML120C, strain ndi1, active compounds read low 0.973 | locus YML124C, strain tub3, active compounds read low 0.997 | locus YMR058W, strain fet3, active compounds read low 0.974 | locus YMR078C, strain ctf18, active compounds read low 0.982 | locus YMR125W, strain sto1, active compounds read low 0.917 | locus YMR129W, active compounds read low 0.985 | locus YMR205C, strain PFK2, active compounds read low 0.953 | locus YMR223W, strain ubp8, active compounds read low 0.965 | locus YMR231W, strain pep5, active compounds read low 0.965 | locus YMR307W, strain GAS1, active compounds read low 1.09 | locus YNL067W, strain RPL9B, active compounds read low 0.99 | locus YNL071W, strain lat1, active compounds read low 0.982 | locus YNL153C, strain GIM3, active compounds read low 0.981 | locus YNL183C, strain NPR1, active compounds read low 0.997 | locus YNL209W, strain ssb2, active compounds read low 0.99 | locus YNL233W, strain BNI4, active compounds read low 0.982 | locus YNL248C, strain rpa49, active compounds read low 0.987 | locus YNL250W, strain rad50, active compounds read low 1.01 | locus YNL271C, strain bni1, active compounds read low 0.994 | locus YNL298W, strain CLA4, active compounds read low 0.991 | locus YNL307C, strain MCK1, active compounds read low 0.979 | locus YNL322C, strain KRE1 (second series), active compounds read low 0.93 | locus YNR049C, strain mso1, active compounds read low 0.976 | locus YNR052C, strain pop2, active compounds read low 0.992 | locus YOL012C, strain htz1 0.734 | locus YOL147C, strain pex11, active compounds read low 0.989 | locus YOR001W, strain rrp6, active compounds read low 0.953 | locus YOR061W, strain CKA2, active compounds read low 1.02 | locus YOR069W, strain VPS5, active compounds read low 1.01 | locus YOR070C, strain gyp1, active compounds read low 0.987 | locus YOR080W, strain dia2, active compounds read low 0.945 | locus YOR083W, strain WHI5, active compounds read low 0.947 | locus YOR106W, strain vam3, active compounds read low 0.939 | locus YOR136W, strain idh2, active compounds read low 0.99 | locus YOR144C, strain elg1, active compounds read low 0.99 | locus YOR184W, strain ser1, active compounds read low 0.99 | locus YOR231W, strain MKK1, active compounds read low 1.04 | locus YOR265W, strain rbl2, active compounds read low 0.967 | locus YOR270C, strain vph1, active compounds read low 0.966 | locus YOR290C, strain snf2, active compounds read low 1.01 | locus YOR316C, strain cot1, active compounds read low 0.991 | locus YPL051W, strain arl3, active compounds read low 0.985 | locus YPL078C, strain atp4, active compounds read low 0.933 | locus YPL106C, strain sse1, active compounds read low 0.944 | locus YPL240C, strain hsp82, active compounds read low 0.967 | locus YPL256C, strain CLN2, active compounds read low 1.03 | locus YPR119W, strain clb2, active compounds read low 0.981 | locus YPR141C, strain kar3, active compounds read low 0.98 | locus YPR163C, strain tif3, active compounds read low 1 | locus YPR167C, strain met16, active compounds read low 0.987 | strain wtn01, active compounds read low 0.986
